Measured values reported in PubChem BioAssay AID651635 (National Center for Advancing Translational Sciences (NCATS), 2012).
Out of some 400,000 compounds screened, about 1,900 (0.47%) were called active. Inconclusive results (about 14%) are left out. This is one part of a sample in which actives are shown more often than they occur. Calls come from the whole dose curve; as a rule, active = well fitted cell-killing curve with a large enough effect; inconclusive = small, poorly fitted or top-dose-only effect, or effect the other way; inactive = no such curve, though single readings can be large or run the other way.

Assay: Viability Counterscreen for Primary qHTS for Inhibitors of ATXN expression; note: nearly all actives have a fitted effect of over 40% in size
Settings: S2 cells (HEK-293 line with an ATXN2-luciferase reporter) viability, CellTiter-Fluor protease fluorescence, 24 h; series mostly up to 56.7 µM; activity change, negative = cytotoxicity: at the top concentration
Potency is the fitted concentration of half-maximal effect.

| Compound | activity change, negative = cytotoxicity | Potency |
| --- | --- | --- |
| CN(C)C(=O)[C@@H]1C[C@@H](Sc2nc3ccccc3[nH]2)CN1Cc1ccc(Cl)cc1 | -16.4% (inactive) |  |
| COc1ccc(-c2cc(NC=O)c3ncc(-c4ccccc4)n3c2)cc1OC | -34.1% (inactive) |  |
| COc1ccc(CS(=O)/C(Cl)=C(/Cl)C(=O)Nc2ccc(OC)nc2)cc1 (stereo unspecified) |  | 1.89 µM (active) |
| CC1(C(=O)NS(=O)(=O)c2ccc3ccccc3c2)CCN1C(=O)C1(c2ccc(Cl)cc2)CCC1 (stereo unspecified) | -0.293% (inactive) |  |
| C=CCC[C@@H](Cc1ccc(F)cc1)C(=O)O[C@H](CNC(=O)[C@H](CC=C)CC(=O)N(CCO)Cc1ccccc1)c1ccccc1 |  | 25.1 µM (active) |
| Cc1nc2c(OCc3ccc(Cl)cc3Cl)cccn2c1N(C)CC1CC1 |  | 20 µM (active) |
| COc1cc(=O)n2c(c1C(=O)NCc1ccco1)CCN(Cc1ccccc1)CC2 | -5.97% (inactive) |  |
| Cc1ccc(F)cc1S(=O)(=O)N1CCC(c2nc3ccccc3s2)CC1 | -17.6% (inactive) |  |
| Cc1nc2cc(NC(=O)[C@@H]3C[C@@H](Sc4ccccn4)CN3Cc3ccccc3C)ccc2s1 | -14.5% (inactive) |  |
| CCC(=O)Nc1ccc(Nc2nc(Cl)nc(Nc3ccc(NC(=O)CC)cc3)n2)cc1 | 11.2% (inactive) |  |
| Cc1cccc(C)c1NC(=O)c1ccc(N)cc1 | 0.704% (inactive) |  |
| Cc1nnc(N2CCC(C(=O)Nc3ccc(F)cc3)CC2)c2nn(-c3ccc(Cl)cc3)c(C)c12 |  | 20 µM (active) |
| CCN(CC)c1ccc(/C=N/NC(=O)c2cnccn2)c(O)c1 |  | 7.94 µM (active) |
| CNc1cncc(-c2ccc(NS(C)(=O)=O)cc2)n1 | 29.4% (inactive) |  |
| CSc1nnc(NC(=O)c2nc(S(=O)(=O)Cc3ccc(C)cc3)ncc2Cl)s1 |  | 12.6 µM (active) |
| COc1cc(=O)n2c(c1C(=O)NC(C)c1ccco1)CCN(Cc1cc(C)cc(C)c1)CC2 (stereo unspecified) | -1.1% (inactive) |  |
| COc1ccc(NC(=O)C(=O)NCc2ccco2)cc1 | -3.97% (inactive) |  |
| COCCCN1CCC(NC(=O)c2cc(Cl)c(N)c3c2OCC3)CC1 | -17.6% (inactive) |  |
| CC(C)Oc1ccc(CN2CCC2(C)C(=O)NCc2ccc(C(F)(F)F)cc2)cc1 (stereo unspecified) | -28.4% (inactive) |  |
| O=C(CSc1ncn[nH]1)NCc1ccc2c(c1)OCO2 | -17% (inactive) |  |
| NNc1nnc(Cc2ccncc2)c2ccccc12 | -5.09% (inactive) |  |
| COc1ccc(C(O)c2nc(-c3ccc(OC)nc3)cs2)cc1 (stereo unspecified) | -24.5% (inactive) |  |

| Compound | activity change, negative = cytotoxicity | Potency |
| --- | --- | --- |
| O=C1CCN(Cc2ccc(-c3ccccc3)cc2)CCN1Cc1ccccn1 |  | inactive |
| O[C@H]1CN(Cc2cccs2)[C@@H](c2ccc(Cl)cc2)C[C@@H]1n1cc(C2CC2)nn1 | -13.8% (inactive) |  |
| Cc1cccc(Cc2c(C)nc3nc(SCc4ccccc4Cl)nn3c2C)c1 | -21.8% (inactive) |  |
| Cc1c(C(=O)Nc2ccccn2)oc2ccc(Br)cc12 | -31.1% (inactive) |  |
| O=S(=O)(c1ccc(F)cc1)N1CCN(Cc2ccccc2C(F)(F)F)CC1 | -24.4% (inactive) |  |
| O=c1c(CN2CCOc3ccc(CN4CCC(Oc5cccnc5)CC4)cc3C2)coc2ccccc12 |  | 28.2 µM (active) |
| CC(C)c1cccc(C(C)C)c1Nc1cn[nH]c1 | -36.2% (inactive) |  |
| COc1cccc(CN(C)C(=O)CC[C@H]2O[C@@H](n3cnc4c(NC(=O)c5ccccc5)ncnc43)[C@H](O)[C@@H]2O)c1 | -19.7% (inactive) |  |
| C=CC[C@H](CC(=O)OC(C)(C)C)C(=O)OC[C@H]1CCCN1C(=O)[C@H](CC=C)CC(=O)N(CCO)Cc1ccccc1 | -32.5% (inactive) |  |
| CCCc1ccc(C(O)c2ncc(-c3cccc(OC)c3)[nH]2)cc1 (stereo unspecified) | -15.1% (inactive) |  |
| CC(=O)c1ccc(Nc2nc(C(N)c3ccccc3)cs2)cc1 (stereo unspecified) | -21.7% (inactive) |  |
| CC1(Cc2cccc(C#N)c2)C(=O)Nc2ccc(-c3cccc(C(F)(F)F)c3)cc21 (stereo unspecified) |  | 25.1 µM (active) |
| Cc1c(O)cc2c(c1C)O[C@](C)(CCC[C@H](C)CCC[C@H](C)CCCC(C)C)CC2 | -6.32% (inactive) |  |
| Cc1ccc(S(=O)(=O)c2nc(-c3cccs3)oc2NCc2cccnc2)cc1 | -13.9% (inactive) |  |
| C/C(=N\NC(=O)Cc1ccc(Cl)cc1)c1ccccn1 |  | 5.62 µM (active) |
| Cc1cnc(C)c(-c2cc(F)c3c(c2)CC(CNC(=O)c2cccc(Cn4cccn4)c2)O3)n1 (stereo unspecified) | -19.6% (inactive) |  |
| Oc1ccc(N=Nc2nccs2)c(O)c1 |  | 10 µM (active) |
| CC(=O)NC(Cc1c[nH]c2ccccc12)C(=O)NCCc1ccccc1 (stereo unspecified) | 22% (inactive) |  |
| COc1ccccc1-c1ccc(C(=O)N(C)C(C)c2ccon2)c(N2CCN(c3ccccc3F)CC2)n1 (stereo unspecified) | -15.6% (inactive) |  |
| CN[C@H]1C[C@H]2c3cc(Oc4ccccc4C)ccc3CCN2C(=O)[C@H]1[C@H](C)O | -34.6% (inactive) |  |
| COc1cccc(NC(=O)Nc2ccc(F)cc2)c1 | -34.2% (inactive) |  |
| C=C1C(=O)[C@]23C[C@H]1CCC2[C@@]1(C)C(C[C@@H]3O)[C@](C)(C(=O)O)CC[C@@H]1O (stereo partly specified) |  | 15.8 µM (active) |

| Compound | activity change, negative = cytotoxicity | Potency |
| --- | --- | --- |
| Cc1cc(-c2ccnc(-n3ncc(C(=O)NCCc4ccncc4)c3C)n2)c(C)s1 | -10.8% (inactive) |  |
| CCC1CN(CCNC(=O)c2cccnc2C)Cc2cc(OC)ccc2O1 (stereo unspecified) | -4.97% (inactive) |  |
| COC(=O)C1CCCCN1Cc1ccc2c(c1)CN(Cc1cc(OC)c3c(c1)OCO3)CCO2 (stereo unspecified) | -12.7% (inactive) |  |
| CC(C)C[C@H]1CNC(=O)C(=O)N1C[C@@H]1CCCN1C[C@H](Cc1ccccc1)N1C[C@H](CC(C)C)N(CC2CCCCCC2)C(=O)C1=O | -13.6% (inactive) |  |
| C=CCC[C@H](CCCCC)OC(=O)/C=C/[C@H](O)[C@@H](O)C[C@@H](O)CC=C | -36.7% (inactive) |  |
| COc1ccc(-c2csc(C(O)c3cccc(Cl)c3)n2)cn1 (stereo unspecified) | -0.881% (inactive) |  |
| CCOC(=O)N1CCC(N2CCOc3ccc(CN4CCC(O)(c5cccnc5)CC4)cc3C2)CC1 | -3.39% (inactive) |  |
| COCc1c(C(=O)NC2CCCCC2)cnn1-c1nccc(-c2ccccc2OC)n1 | 1.68% (inactive) |  |
| COc1ccc(CN2CCC3(CCC(CNC(=O)c4ccco4)O3)CC2)cc1OC (stereo unspecified) | -18.1% (inactive) |  |
| CC(=O)N1Cc2cc(C(=O)NCc3cccc(F)c3)nc(-c3cccc(C4=CCCC4)c3)c2[C@H]1CCO | -32.4% (inactive) |  |
| O=C1NC[C@H](Cc2ccc(O)cc2)N(C[C@@H]2CCCN2C[C@H](Cc2ccccc2)N2C[C@H](Cc3ccccc3)N(CC3CCCCC3)C(=O)C2=O)C1=O | -28.5% (inactive) |  |
| CC1(C)OC(=O)C2=C(C[C@@H](C3CCCCC3)O[C@@H]2c2ccc(Cl)cc2)O1 | -14.4% (inactive) |  |
| Cc1cc(Nc2cccc(C(F)(F)F)c2)nc2ccc(NC(=O)c3ccc(=O)[nH]c3)cc12 | 1.61% (inactive) |  |
| O=C(CSc1n[nH]c(=O)n1-c1ccccc1)Nc1ccccc1C(F)(F)F | -31.4% (inactive) |  |
| Cc1nc2nc(NCc3cccc(Br)c3)[nH]n2c(=O)c1Cc1ccccc1 | -9.08% (inactive) |  |
| CCCCc1c(-c2ccc(Br)cc2)ncn1CCc1ccccc1OC |  | 15.8 µM (active) |
| COc1ccc(F)c(CN2CCC3(CCC(CNC(=O)c4ccn(C)n4)O3)CC2)c1 (stereo unspecified) | -17% (inactive) |  |
| COC(=O)c1nc(Cl)c(Cl)nc1N |  | 15.8 µM (active) |
| O=c1[nH]nc(SCCS(=O)(=O)c2ccc(F)cc2)n1-c1ccccc1C(F)(F)F |  | 11.2 µM (active) |
| CC1Cc2[nH][nH]c(=O)c2C(C2CCCC2)O1 (stereo unspecified) | -24.8% (inactive) |  |
| COc1ccc(CN(C)CCn2cc(C(=O)N3CCSCC3)nn2)cc1C | -7.73% (inactive) |  |
| CC(=O)Nc1ccc(C=CC(=O)c2ccc([N+](=O)[O-])cc2)cc1 | -35.6% (inactive) |  |

| Compound | activity change, negative = cytotoxicity | Potency |
| --- | --- | --- |
| COc1ccc(COC[C@H](CC(C)C)N2CCN(C(=O)c3cccc(C(F)(F)F)c3)CCC2=O)cc1 | -37% (inactive) |  |
| COc1ccc(C2CC(c3cccc(OC)c3)=NN2c2ccc(S(N)(=O)=O)cc2)cc1 (stereo unspecified) | -3.55% (inactive) |  |
| O=c1cc(COc2cccc(C(F)(F)F)c2)nc2sc3c(n12)CCCC3 | -33.8% (inactive) |  |
| O=C(O)C(=Cc1ccc([N+](=O)[O-])cc1)CCc1ccccc1 | 4.26% (inactive) |  |
| COC(=O)Cc1ccc(OCC(=O)Nc2ccc(OC(F)(F)F)cc2)cc1 | -27.9% (inactive) |  |
| Cc1ccc(-c2cnc(C(O)c3cc(Cl)cc(Cl)c3)[nH]2)cc1 (stereo unspecified) | -36.4% (inactive) |  |
| COc1cccc(CN2CCC3(CC2)c2ccccc2[C@@H](NC(=O)c2ccccc2OC)[C@@H]3O)c1 | -15.1% (inactive) |  |
| O=C(OCc1cn([C@@H]2C[C@H](c3ccc(Cl)cc3)N(Cc3cccs3)C[C@H]2O)nn1)c1ccccc1 | -17.8% (inactive) |  |
| CNC[C@H](CC1CCCCC1)NC[C@H](NCCC1CCCC1)[C@H](C)O |  | 17.8 µM (active) |
| Nc1ncnc2c1ncn2[C@@H]1O[C@H](CNC(=O)[C@H](N)Cc2cccnc2)[C@@H](O)[C@H]1O | -12% (inactive) |  |
| C=CC[C@@H](CC(=O)N[C@H](CO)Cc1ccccc1)C(=O)N[C@@H](COC(=O)[C@@H](CC=C)Cc1ccc(F)cc1)Cc1c[nH]c2ccccc12 | -20.2% (inactive) |  |
| CCCOc1ccc(F)cc1-c1cc(C(=O)Nc2ccc(F)c(Cl)c2)[nH]n1 | -38.1% (inactive) |  |
| Cc1ccc2cccc(NC(=O)c3cccc4ccccc34)c2n1 | -34.8% (inactive) |  |
| O=c1cc(O)c(-c2cccc(C(F)(F)F)c2)c(Cl)[nH]1 | -19.8% (inactive) |  |
| COC(=O)c1cc(Cl)c(NC(C)=O)cc1OC | 2.13% (inactive) |  |
| O[C@H]1C[C@H](c2ccc(Cl)cc2)N(Cc2cccs2)C[C@@H]1n1cc(C2CC2)nn1 |  | 22.4 µM (active) |
| CC(=O)Nc1ccc(C=Cc2ccc([N+](=O)[O-])cc2)cc1 | -4.99% (inactive) |  |
| Cc1cc(NS(=O)(=O)c2ccc(NC(=O)c3cccnc3)cc2)nc(C)n1 | -27.6% (inactive) |  |
| Cc1cc(C(=O)NCC2Cc3cccc(-c4cncnc4)c3O2)c(C)o1 (stereo unspecified) | -10.9% (inactive) |  |
| COc1cccc(CNc2nc3cc(-c4csc5ccccc45)sc3c(=O)n2C)c1 | -21.8% (inactive) |  |
